# Measured values from PubChem BioAssay (NCATS).
# Results filed as inconclusive are left out. The source made the active and inactive calls. Calls come from the whole dose curve; as a rule, active = well fitted curve in the direction sought with a large enough effect; inconclusive = small, poorly fitted or top-dose-only effect, or another doubt; inactive = no such curve, though single readings can be large; an effect the other way counts as inactive or inconclusive.
# Test: qHTS of Nrf2 Activators: LOPAC Validation (AID 624149); note: 0% is about no effect
# Conditions: Nrf2/ARE reporter cell assay; series mostly up to 46.1 µM; activation: at the top concentration
# In short: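 AREc32 cells carrying an ARE-driven firefly luciferase were grown overnight in OPTI-MEM with 5% FBS, then exposed to compounds for 24 hr at 37 deg C. Luciferase signal was read after 30 min with Steady-Glo at RT.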
row,SMILES,activation
1,O=C(O)CC[C@@H](C(=O)O)N1C(=O)c2ccccc2C1=O,-0.433% (inactive)
2,O=C(O)[C@@H]1C[C@H](C(=O)O)N1,-1.3% (inactive)
3,N#C/C(=C\c1c[nH]c2ccccc12)C(=O)c1ccc(O)c(O)c1,0.895% (inactive)
4,C#CCN1C(C)=C(C(=O)OC)C(c2cccc([N+](=O)[O-])c2)C(C(=O)OCC)=C1C (stereo unspecified),6.85% (inactive)
5,CN=c1nc(-c2ccccc2)n(-c2ccccc2)s1,6.22% (inactive)
6,Cc1nc2sccn2c(=O)c1CCN1CCC(=C(c2ccccc2)c2ccc(F)cc2)CC1,-2.27% (inactive)
7,NCCNC(=O)c1ncsc1-c1cccc(F)c1,-0.619% (inactive)
8,CCCN(CC1CC1)c1nc(C)nc(Nc2c(Cl)cc(Cl)cc2Cl)c1Cl,-1.79% (inactive)
9,OC[C@H]1O[C@@H](n2cnc3c(NC4CCCCC4)ncnc32)[C@H](O)[C@@H]1O,-1.5% (inactive)
10,COC(=O)c1c(C)[nH]c(C)c1C(=O)c1ccccc1Cc1ccccc1,1.09% (inactive)
11,CCCCCCCCc1ccc(-c2ccc(C(=O)O)cc2)cc1,-2.36% (inactive)
12,Nc1ncnc2c1c(I)cn2[C@@H]1C[C@H](N)[C@@H](O)[C@H]1O,-1.84% (inactive)
13,Cc1cc(NC2CCCCC2)nc(-n2nc(C)cc2C)n1,-1.95% (inactive)
14,CO/S(=N\S(=O)(=O)c1ccc(Cl)cc1)c1ccc([N+](=O)[O-])cc1 (stereo unspecified),-1.97% (inactive)

# Test: HTS Assay for Allosteric Antagonists of the Human D2 Dopamine Receptor: Hit Validation in HTRF (AID 624455);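 note: stable D1 dopamine receptor cell line scored for blocking the D1 response; % is set by controls: 0 for no effect and ±100 for the full control effect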
# Conditions: Cells stably expressing D1 dopamine receptor, inhibition mode; series mostly up to 46.1 µM; activity, negative = inhibition: at the top concentration
# In short: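 Hits were examined in an HTRF assay using cells stably expressing the D1 dopamine receptor, scoring inhibition of the D1-mediated response. The preceding primary screen tracked calcium flux after an EC80 dopamine addition in force-coupled, inducible Hek293 Trex D2 cells.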
row,SMILES,"activity, negative = inhibition"
1,CC1CN(S(=O)(=O)c2cccc3cnccc23)CCN1 (stereo unspecified),-2.91% (inactive)
2,Cn1ncc(S(=O)(=O)Cc2ccccc2)c(Br)c1=O,-8.53% (inactive)
3,O=C(O)CC[C@@H](C(=O)O)N1C(=O)c2ccccc2C1=O,0.731% (inactive)
4,O=C(O)[C@@H]1C[C@H](C(=O)O)N1,-6.79% (inactive)
5,O=C(/C=C/c1ccc(O)c(O)c1)OCCc1ccccc1,2.34% (inactive)
6,NC(=O)C(=O)O,-2.54% (inactive)
7,N#C/C(=C\c1c[nH]c2ccccc12)C(=O)c1ccc(O)c(O)c1,1.66% (inactive)
8,C#CCN1C(C)=C(C(=O)OC)C(c2cccc([N+](=O)[O-])c2)C(C(=O)OCC)=C1C (stereo unspecified),-2.24% (inactive)
9,CCCCCC(O)c1cccc(OCc2ccc3ccccc3n2)c1 (stereo unspecified),0.767% (inactive)
10,CNc1ncnc2c1ncn2[C@@H]1O[C@H](CO)[C@@H](O)[C@H]1O,2.46% (inactive)
11,COC1=C(OC)C(=O)c2ccccc2C1=O,2.44% (inactive)
12,CCCCCCCCCCCCCCCCCCNC(=O)OCC(COP(=O)([O-])OCC[n+]1ccsc1)OC (stereo unspecified),-2.36% (inactive)
13,CC(COc1ccc(/C=C/c2ccccc2)cc1)[N+](C)(C)C (stereo unspecified),7.41% (inactive)
14,CN=c1nc(-c2ccccc2)n(-c2ccccc2)s1,-4.35% (inactive)
15,Cc1nc2sccn2c(=O)c1CCN1CCC(=C(c2ccccc2)c2ccc(F)cc2)CC1,5.73% (inactive)
16,O=C(O)c1cc(=O)c2c(Cl)cc(Cl)cc2[nH]1,-5.45% (inactive)
17,O=C(c1ccc(OCCCc2cnc[nH]2)cc1)C1CC1,1.01% (inactive)
18,Cn1cc(C2=C(c3ccc(Cl)cc3Cl)C(=O)NC2=O)c2ccccc21,-1.36% (inactive)
19,Oc1cc(O)cc(/C=C/c2ccc(O)c(O)c2)c1,5.71% (inactive)

row,SMILES,"activity, negative = inhibition"
1,NCCNC(=O)c1ncsc1-c1cccc(F)c1,-1.63% (inactive)
2,CCCN(CC1CC1)c1nc(C)nc(Nc2c(Cl)cc(Cl)cc2Cl)c1Cl,-12.6% (inactive)
3,Fc1cccc(/C=N/N=C/c2cccc(F)c2)c1,-5.55% (inactive)
4,O=c1[nH]c2cc([N+](=O)[O-])c([N+](=O)[O-])cc2[nH]c1=O,-12.7% (inactive)
5,OC[C@H]1O[C@@H](n2cnc3c(NC4CCCCC4)ncnc32)[C@H](O)[C@@H]1O,18.1% (inactive)
6,COC(=O)c1c(C)[nH]c(C)c1C(=O)c1ccccc1Cc1ccccc1,6.27% (inactive)
7,CCCCCCCCc1ccc(-c2ccc(C(=O)O)cc2)cc1,0.92% (inactive)
8,Nc1ncnc2c1c(I)cn2[C@@H]1C[C@H](N)[C@@H](O)[C@H]1O,-3.88% (inactive)
9,Oc1ccccc1O,-6.07% (inactive)
10,CSc1ccccc1N1CCN(CCCCCC(=O)NC2CCCc3ccccc32)CC1 (stereo unspecified),6.35% (inactive)
11,CCCCCCCCCCCCCCCCCC(=O)OC(CC(=O)O)C[N+](C)(C)C (stereo unspecified),6.98% (inactive)
12,O=C(O)CCCC[C@@H]1CCSS1,-0.389% (inactive)
13,Cc1cc(NC2CCCCC2)nc(-n2nc(C)cc2C)n1,4.89% (inactive)
14,CO/S(=N\S(=O)(=O)c1ccc(Cl)cc1)c1ccc([N+](=O)[O-])cc1 (stereo unspecified),-2.91% (inactive)
15,CC(C)NC[C@H](O)COc1cccc2[nH]ccc12,4.56% (inactive)
16,Nc1ncnc2c1ncn2[C@@H]1O[C@H](COP(=O)(O)CP(=O)(O)OP(=O)(O)O)[C@@H](O)[C@H]1O,-0.271% (inactive)
17,CN(C)CCCO[C@@H]1[C@H]2OC(C)(C)O[C@H]2O[C@@H]1[C@H](O)CO,-2.54% (inactive)
18,CN1CCC[C@H]1c1cccnc1,-4.79% (inactive)
